Measurements from PubChem BioAssay (NCI).
Compounds without any hit were thinned out: in the full panel of roughly 79,000, 15% have a hit. Values without a mark were called inactive. Activity calls are given as the source filed them. No stated cut-off is given here; in the data, active means growth inhibition above about 70%; inactive means the rest.

How the values were obtained:
[1] = NCI Yeast Anticancer Drug Screen. Data for the rad50 strain (AID 155);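 further: 0% = growth of vehicle-only cultures of the same strain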; conditions: S. cerevisiae rad50 strain growth inhibition; at 50.0 µM; stronger effect = higher value
Summary of the method: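 DNA repair mutant yeast, compound exposure, growth read-out; inhibition is taken relative to vehicle.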

[2] = NCI Yeast Anticancer Drug Screen. Data for the mec2-1 strain (AID 157); conditions: S. cerevisiae mec2-1 strain, at 50.0 µM, stronger effect = higher value
Summary of the method: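 Each compound was tested on mec2-1 yeast, a strain altered in DNA damage repair or cell cycle control. Growth inhibition is reported relative to vehicle.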

[3] = NCI Yeast Anticancer Drug Screen. Data for the sgs1 mgt1 strain (AID 161);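 further: 0% = growth of cultures given vehicle only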; conditions: S. cerevisiae sgs1 mgt1 strain, at 50.0 µM, stronger effect = higher value
Summary of the method: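 Mutant yeast exposed to compound; growth scored against vehicle-only wells.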

[4] = NCI Yeast Anticancer Drug Screen. Data for the cln2 rad14 strain (AID 165);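 further: 0% = growth equal to vehicle treated cultures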; conditions: S. cerevisiae cln2 rad14 strain, at 50.0 µM, stronger effect = higher value
Summary of the method: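 Test compounds were added to cln2 rad14 yeast cultures; inhibition of growth was then determined by comparison with vehicle treatment.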

[5] = NCI Yeast Anticancer Drug Screen. Data for the bub3 strain (AID 167); conditions: S. cerevisiae bub3 mutant strain, at 50.0 µM, stronger effect = higher value
Summary of the method: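 In this screen, a yeast mutant lacking normal mitotic checkpoint function is challenged with compound. Relative growth versus vehicle gives the inhibition value.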

[6] = NCI Yeast Anticancer Drug Screen. Data for the mlh1 rad18 strain (AID 175); conditions: S. cerevisiae mlh1 rad18 strain growth inhibition; at 50.0 µM; stronger effect = higher value
Summary of the method: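 Inhibition values reflect reduced growth of mutant yeast versus vehicle-treated controls following compound exposure; the mutations affect DNA damage repair.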

| SMILES | growth inhibition [1] | growth inhibition [2] | growth inhibition [3] | growth inhibition [4] | growth inhibition [5] | growth inhibition [6] |
| --- | --- | --- | --- | --- | --- | --- |
| CCCCOCCOC(=O)CCl | 9.1% | -21.1% | 33% | -14.8% | -4.95% | 14.8% |
| C#CCn1c(I)cc2c(c1=O)COC(=O)[C@]2(O)CC | 0.95% | -3.3% | 19.6% | -5.4% | 6.35% | -31.8% |
| Cc1ccc(S(=O)(=O)OCCN2CC2)cc1 | -12% | -12.2% | -13.6% | -23.2% | -17.4% | -12.7% |
| CCC(=O)NCC1CCCN2CCCCC12 (configuration not stated) | -4.55% | -8.35% | -18.5% | 2.65% | 6.95% | -22% |
| Cc1ccc(N=C2OP(=O)(Nc3ccc(C)cc3)Oc3ccccc32)cc1 (configuration not stated) | -11.3% | -44.8% | -23.6% | 0.3% | -6% | -19.9% |
| CC1(C[N+](C)(C)C)COC(C)(C)O1 (configuration not stated) | -3.95% | 11.6% | 5.25% | -2.85% | 5.3% | 3.95% |
| C/C(=N\N=C(N)N)C(CN(C)C)C(c1ccccc1)c1c(O)c2ccccc2oc1=O (configuration not stated) | 25.6% | 23.4% | -4.45% | 13.8% | -1.5% | 16.8% |
| CC(=O)C(C(C)=O)C(C)=O.[Cr] | 4.85% | -15.1% | -3.6% | 11.1% | -16.1% | 6.45% |
| O=C(O)CCCO | -13.8% | -20.3% | -23.9% | 3.3% | 1.45% | -10.4% |
| CCC[CH2][Sn]([CH2]CCC)([O]C(=O)CN)[O]C(=O)CN | 29.9% | 17.9% | 35.4% | 22% | 19.1% | 44.1% |
| CC(=O)O[C@H]1CC[C@]2(C)C3=C([C@@H](OO)C[C@H]2C1(C)C)[C@]1(C)CC[C@H]([C@H](C)CCCC(C)C)[C@@]1(C)CC3 | 13.1% | 4.4% | 14.7% | 20.9% | 8.45% | 25.3% |
| Brc1ccc(Oc2ccc(Br)cc2Br)c(Br)c1 | 13.9% | -21.5% | 8.2% | 2% | 21.6% | 32.4% |
| Cc1ccc(S(=O)(=O)OC2CC3c4ccccc4C2c2cccc[n+]23)cc1 (configuration not stated) | 68% | 7.5% | 36.4% | -18.4% | 8.8% | 12.1% |
| CCOP(=O)(OCC)Oc1c(Cl)c(Cl)c(Cl)c(Cl)c1Cl | 70.3% (active) | 47.4% | 86% (active) | 28.4% | 23.9% | 78.5% (active) |
| c1cc2c(cc1[C@@H]1OC[C@@H]3[C@H]1CO[C@H]3c1ccc3c(c1)OCO3)OCO2 | 14.1% | 12.8% | 47.2% | 12.2% | 65.5% | 6.15% |
| O=NN1CCN(N=O)CC1 | 4.9% | -0.6% | 6.3% | 8.95% | -0.6% | 28.1% |
| O=C(O)CCCC(=O)CCCC(=O)O.[Pb] | -20% | -27.3% | -11.7% | -36.1% | 2.05% | -4.1% |
| [C-]#[O+].[C-]#[O+].[C-]#[O+].[Mo].c1ccc(P(CC[PH+](CC[PH+](CC[PH+](c2ccccc2)c2ccccc2)c2ccccc2)c2ccccc2)c2ccccc2)cc1 (configuration not stated) | 30.8% | 27.5% | 43.4% | 37.7% | 32.5% | 44.1% |
| ClCCN(CCCl)c1ccc(/C=N/N=C2c3ccccc3-c3ccccc32)cc1 | -21.6% | -7.05% | -6.2% | -2.95% | -18.9% | -4.5% |

| SMILES | growth inhibition [1] | growth inhibition [2] | growth inhibition [3] | growth inhibition [4] | growth inhibition [5] | growth inhibition [6] |
| --- | --- | --- | --- | --- | --- | --- |
| CC1=CC2=C(C)C3(CC3)[C@@](C)(O)C(=O)C2=C1 | 45.5% | 14.3% | 55.8% | 23.9% | 26.9% | -15.2% |
| C[C@]12CC[C@H](O[C@@H]3O[C@H](CO[C@@H]4O[C@H](CO)[C@@H](O)[C@H](O)[C@H]4O)[C@@H](O)[C@H](O)[C@H]3O)C[C@@H]1CC[C@@H]1[C@@H]2CC[C@]2(C)[C@@H](C3=CC(=O)OC3)CC[C@]12O | -7.75% | -13.6% | -1.85% | -0.85% | -1.95% | 8.85% |
| ClCCN(CCCl)c1ncnc2c1ncn2Cc1ccccc1 | 2.9% | 17.4% | 15.6% | -12.6% | -1.95% | -0.4% |
| C/C=C/C(=O)[O-].N.N.N.N.N.[Co+3].[O-][Cl+3]([O-])([O-])[O-] | -10.4% | -5.85% | -7.6% | 9.35% | -12.8% | -36.1% |
| COc1ccn(C)c(=O)c1C#N | 3.15% | 0.3% | -6.35% | 5.6% | 2.15% | -2.4% |
| O=C(Nc1ccccc1)c1ccc([As](c2ccc(C(=O)Nc3ccccc3)cc2)c2ccc(C(=O)Nc3ccccc3)cc2)cc1 | -8.9% | -7% | -4.85% | -23.9% | -19.2% | -33.5% |
| CN(C)c1ccc(C=C2C(=O)NC(=O)NC2=O)cc1 | 37.9% | -16.4% | 19.1% | 14.4% | 14.8% | 9.65% |
| COC1C(O)CC(OC2CC(Oc3cc4cc5c(c(O)c4c(O)c3C)C(=O)[C@@H](OC3CC(OC4CC(OC6CC(C)(O)C(OC(C)=O)C(C)O6)C(O)C(C)O4)C(O)C(C)O3)[C@H]([C@H](OC)C(=O)[C@@H](O)[C@@H](C)O)C5)OC(C)C2OC(C)=O)OC1C (some centres not stated) | 12.7% | 24.9% | 8.15% | 60.2% | 7.1% | 29.2% |
| Cc1ccc(S(N)(=O)=O)cc1 (tested in a mixture with another compound) | 14.9% | 7.9% | 8.8% | 10.8% | 29.4% | 13% |
| Nc1cccc2c1Cc1cc([N+](=O)[O-])ccc1-2 | 8.1% | -37.2% | 17.6% | -14.4% | 3.6% | -1.4% |
| C[C@]12CC[C@@H]3C4=CC(=O)CC[C@@H]4CC[C@H]3[C@@H]1CC[C@@H]2O | -4.3% | -12.1% | 5.2% | -8.45% | 4.8% | -2.75% |
| O=C1NCN(c2ccccc2)C12CCN(Cc1ccccc1)CC2 | -4.6% | -23.7% | 14.6% | 12.3% | 3.1% | 5.5% |
| CC[N+](C)(C)c1ccc(C)c(OC(=O)NC)c1 | -4.35% | -11.2% | -0.2% | -24.8% | 15.3% | -0.45% |
| c1ccc2c3c(ccc2c1)NC1CCCN1C3 (configuration not stated) | 21.8% | 6.65% | -0.85% | -38.8% | -8.6% | 12.2% |
| CN(C)[C@@H]1C(=O)C(C(N)=O)=C(O)[C@@]2(O)C(=O)C3=C(O)c4c(O)ccc(Cl)c4[C@@](C)(O)[C@H]3C[C@@H]12 | -16.9% | 1.1% | 13.2% | -6.6% | -8.8% | -4.1% |
| S=C([S-])N1CCCCC1.S=C([S-])N1CCCCC1.[Zn] | 79.5% (active) | 73.3% (active) | 96% (active) | 22.9% | -3% | 65% |
| NC(Cc1c[nH]c2cc([N+](=O)[O-])ccc12)C(=O)O (configuration not stated) | 13.8% | 2.15% | -33.9% | -7.45% | -43% | -0.25% |
| CCOC(=O)C1C2(C(C)=O)C=Nc3c(C#N)cnn3C12C(=O)OCC (configuration not stated) | 0.9% | -3.35% | 4.85% | 28.4% | 4.2% | -7.95% |
